# Compounds without any hit were thinned out: in the full panel of roughly 83,000, 20% have a hit.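 Results are percent growth after 48 hours of single-concentration exposure. 100 means growth as in untreated cells, lower positive values show inhibition; negative values down to -100 show cell death.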 Calls of active or inactive are those of the source.
# System: NCI/ADR-RES ovarian
# Assay: NCI-60 one-dose screen, 48 h (100 = growth as untreated, 0 = no growth, -100 = all killed)
# Conditions: 10 µM
# Description: Growth inhibition of the NCI/ADR-RES human […] tumor cell line is measured as a screen for anti-cancer activity. Cells are grown in 96 well plates and exposed to the test compound for 48 hours. Compounds are tested at a single concentration, which is 10^-5 M for most compounds. The reported endpoint is percent growth (GI% or GIPRCNT), where numbers from 0 - 100% represent growth inhibition, and numbers from -100% - 0 represent cell death. For example, a value of 40 represents 60% growth inhibition. A value of 0 means no net growth occurred over the course of the experiment. A value of -40 indicates 40% of cells at the beginning of the experiment died by the end of the experiment. A value of -100 means all cells are dead at the end of the experiment.
# NCI-60 Human Tumor Cell Lines Screen was performed using the standard one-dose NCI protocol, which is described in more detail at https://dtp.cancer.gov/discovery_development/nci-60/default.htm.
# Compounds with GIPRCNT values below 10 were considered active. Activity score was based on GIPRCNT using the following formula: […]
# Score is 0 for GIPRCNT values of 100 or above, 50 for GIPRCNT values of 0, and 100 for GIPRCNT values of -100.
row,Structure (SMILES),growth
1,O=C(Nc1cccc(-n2cc(-c3ccncc3)c(-c3ccc(O)c(Cl)c3)n2)c1)c1cccc(C(F)(F)F)c1,35.1% (inactive)
2,COc1cc(/C(=C2/O[C@@H]([C@H]3COC(C)(C)O3)[C@H]3OC(C)(C)O[C@@H]23)c2ccc3ccccc3c2)cc(OC)c1OC,25.9% (inactive)
3,Clc1ccc(/C=C2\CCCC3=C2N=C2SC=NN2C3c2ccc(Cl)cc2)cc1 (stereo not given),102% (inactive)
4,O=C(CCCCC(=O)Nc1ccc2c(c1)/C(=C/c1ccc[nH]1)C(=O)N2)NO,93.8% (inactive)
5,CCCN(CCC)CCC(O)c1cc2c(c3ccccc13)CCCC2 (stereo not given),83.3% (inactive)
6,CCN1CCN(c2nc3ccccc3c3c(=O)c4ccccc4sc23)CC1,37.8% (inactive)
7,C=C(NC(=O)C(=C)NC(=O)c1csc(C2=NC3c4csc(n4)C4NC(=O)c5csc(n5)C(C(C)(O)C(C)O)NC(=O)C5CSC(=N5)/C(=C/C)NC(=O)C(C(C)O)NC(=O)c5csc(n5)C3(CC2)NC(=O)C(C)NC(=O)C(=C)NC(=O)C(=C)NC(=O)C(C(C)C)NC2C=Cc3c(C(C)O)cc(nc3C2O)C(=O)OC4C)n1)C(N)=O (stereo not given),77.2% (inactive)
8,CCCCCCCCCCCCCCCCN(C(C)c1ccccc1)S(=O)(=O)c1ccc(OC)c(N)c1 (stereo not given),98.7% (inactive)
9,Clc1cccc(-c2nc(-c3cccs3)no2)c1,107% (inactive)
10,COc1cc(NC(=O)c2sc3nc4c(cc3c2N)C(O)CCC4)cc(OC)c1 (stereo not given),87.3% (inactive)
11,CC(=O)c1nc2ccccc2n1CCNC(N)=O,101% (inactive)
12,Clc1ccc(Nc2ccnc(NCCNc3ccnc4cc(Cl)ccc34)n2)cc1,44.8% (inactive)
13,O=C1Nc2ccccc2C1=NC1CCCCC1,103% (inactive)
14,Fc1ccc2nc(-c3nc(-c4ccccc4)n4ccccc34)[nH]c2c1,-13.1% (active)
15,COc1ccc(C2=NN(C(=O)c3ccc(S(C)(=O)=O)cc3)C(c3ccc(OC)c(OC)c3)C2)c(OC)c1 (stereo not given),107% (inactive)
16,COc1ccc(-c2nc(-c3nc4ccc(OC)cc4[nH]3)cc3c2[nH]c2ccccc23)cc1,32.9% (inactive)
17,O=C(O)C(SC(C(=O)O)c1ccccc1)c1ccccc1 (stereo not given),106% (inactive)
18,CCOC(=O)C1(CC(C)C)CCOC1=O (stereo not given),98.8% (inactive)
19,COc1cc(-c2cc(/C=C/C(=O)c3ccc(F)c(F)c3)[nH]n2)cc(OC)c1OC,63.5% (inactive)
20,CCN(CC)CCCOCCCNc1cc(OC)cc2cccnc12,95.4% (inactive)

row,Structure (SMILES),growth
1,CCN(CCCCCCCCCCN1CC(=O)N(CCCCCCCCCCN(CC)Cc2ccccc2OC)CC1=O)Cc1ccccc1OC,-32.9% (active)
2,CCN(CC)CCNC(=O)c1ccc(NC(C)=O)cc1,96.9% (inactive)
3,Cc1ccc(S(=O)(=O)Oc2ccc3c4c(c(=O)oc3c2)CCCCC4)cc1,53.2% (inactive)
4,COc1ccc(-c2ccc3cc(C(=O)Nc4ccc(O)c(C(=O)/C=C/c5cc(OC)c(OC)c(OC)c5)c4)ccc3c2)cc1,95.4% (inactive)
5,CCCCCCCCN(CCCCCCCC)CCCCCCCCCN1CCCc2cc(OC)ccc21,88.5% (inactive)
6,COc1ccc(Nc2nc3ccc(NC(=O)NC4CCCCC4)cc3[nH]c2=O)cc1,103% (inactive)
7,Cn1c([N+](=O)[O-])cnc1/C=C1\Oc2ccc(Cl)cc2C1=O,2.61% (active)
8,COc1ccc(NC(=O)Cc2nc3nc4sc(C)c(C)c4c(=O)n3[nH]2)cc1,103% (inactive)
9,NC1(C(=O)O)CSSC1,59.8% (inactive)
10,COc1cc(Cl)cc(-c2nn(-c3cccc(NC(=O)Nc4ccc(Cl)c(Cl)c4)c3)cc2-c2ccncc2)c1,8.59% (active)
11,CN(C)C=Nc1cc(Cl)ccc1Cl,107% (inactive)
12,O=C1OCC2=C1C(c1cccc(Cl)c1)c1cc3c(cc1N2CCO)CCC3 (stereo not given),-23% (active)
13,O=C(Nc1ccc(Cl)c([N+](=O)[O-])c1)Nc1nc2ccccc2s1,80.9% (inactive)
14,Cc1ccc(NC(=O)Nc2nc3ccccc3s2)cc1NC(=O)Nc1nc2ccccc2s1,91.7% (inactive)
15,c1ccc(CP(Cc2ccccc2)c2ccccc2)cc1,101% (inactive)
16,Nc1nccc(Nc2ccccc2)n1,111% (inactive)
17,COc1cccc(C(=O)Nc2ccc(CN3CCc4nc5cc(OC)c(OC)cc5cc43)cc2)c1,47.1% (inactive)
18,COc1ccc2nc3cc(Cl)ccc3c(NCCNCC(C)O)c2c1 (stereo not given),51.9% (inactive)
19,COc1cc(/C=C2\CCCC3=C2N=C2SC=NN2C3c2cc(OC)c(OC)c(OC)c2)cc(OC)c1OC (stereo not given),18.5% (inactive)
20,CCCCCCc1cc(N=Nc2ccc(S(=O)(=O)Nc3cc(C)nc(C)n3)cc2)c(O)cc1O,99.9% (inactive)

# — PubChem BioAssay (NCI)
